In PubChem BioAssay (NCI):
Compounds without any hit were thinned out: in the full panel of roughly 83,000, 20% have a hit.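 Values shown are percent growth following 48 h exposure of cells in 96-well plates to a single concentration of compound; below 10 was considered active.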 Values without a mark were called inactive. Calls of active or inactive are those of the source.

How the values were obtained:
Test in all cases: NCI-60 one-dose screen, 48 h (100 = growth as untreated, 0 = no growth, -100 = all killed)
Conditions in all cases: 10 µM unless noted
SK-MEL-2 melanoma = system: SK-MEL-2 melanoma
EKVX NSCLC = system: EKVX NSCLC
SN12C renal = system: SN12C renal
UO-31 renal = system: UO-31 renal
TK-10 renal = system: TK-10 renal
ACHN renal = system: ACHN renal
CAKI-1 renal = system: CAKI-1 renal
A498 renal = system: A498 renal
CCRF-CEM leukemia = system: CCRF-CEM leukemia
MOLT-4 leukemia = system: MOLT-4 leukemia
SR leukemia = system: SR leukemia
RPMI-8226 leukemia = system: RPMI-8226 leukemia
OVCAR-8 ovarian = system: OVCAR-8 ovarian
OVCAR-5 ovarian = system: OVCAR-5 ovarian
OVCAR-4 ovarian = system: OVCAR-4 ovarian
SK-OV-3 ovarian = system: SK-OV-3 ovarian
IGROV1 ovarian = system: IGROV1 ovarian
OVCAR-3 ovarian = system: OVCAR-3 ovarian
HS 578T breast = system: HS 578T breast
NCI/ADR-RES ovarian = system: NCI/ADR-RES ovarian

Compound	growth (SK-MEL-2 melanoma)	growth (EKVX NSCLC)	growth (SN12C renal)	growth (UO-31 renal)	growth (TK-10 renal)	growth (ACHN renal)	growth (CAKI-1 renal)	growth (A498 renal)	growth (CCRF-CEM leukemia)	growth (MOLT-4 leukemia)	growth (SR leukemia)	growth (RPMI-8226 leukemia)	growth (OVCAR-8 ovarian)	growth (OVCAR-5 ovarian)	growth (OVCAR-4 ovarian)	growth (SK-OV-3 ovarian)	growth (IGROV1 ovarian)	growth (OVCAR-3 ovarian)	growth (HS 578T breast)	growth (NCI/ADR-RES ovarian)
COc1ccc2[nH]c(O)c(N=NC(=O)COc3ccc(NC(=O)Nc4ccccc4)cc3)c2c1	43.6%	65.4%	25%	94.5%	113%	94.2%	82.5%	71.7%	77.9%	77.1%	52.8%	80%	9.54% (active)	72.3%	19.7%	42.3%	60.7%	65.5%	14%	110%
COC(=O)C[C@](O)(CCCC(C)(C)O)C(=O)O[C@H]1C(OC)=C[C@@]23CCCN2CCc2cc4c(cc2[C@@H]13)OCO4	-40% (active)	-4.85% (active)	-11.3% (active)	30.6%	-12.6% (active)	2.95% (active)	3.41% (active)	-18.6% (active)	-5.84% (active)	-6.36% (active)	-25% (active)	-18.1% (active)	-34.8% (active)	-14.5% (active)	-13.9% (active)	2% (active)	-15.7% (active)	-28.5% (active)	-26% (active)	96.3%
COc1ccc(C2CC(c3ccc(S(=O)(=O)NCCNc4nc(Nc5ccc(F)cc5)nc(N(C)C)n4)cc3)=Nc3c(N)nc(N)nc3N2)cc1 (stereo not given)	107%	87.9%	81.1%	86.2%	107%	92.7%	88.1%	93.6%	36.2%	20.6%	8.79% (active)	24%	79.5%	98.8%	83.7%	108%	95.7%	95.4%	70.6%	99.9%
N/C(=N\N=C\c1ccc([N+](=O)[O-])cc1)c1c(N)nc(=S)[nH]c1-c1ccc(Cl)cc1Cl	93.4%	98.9%	96.1%	98.3%	142%	88.9%	78.9%	160%	106%	94%	76.9%	97.3%	98.4%	111%	111%	89.1%	94.9%	110%	87.1%	105%
COc1ccc(/C=C/c2n(Cc3ccc4ccccc4c3)c3ccccc3[n+]2Cc2ccc3ccccc3c2)cc1	-93.7% (active)	-82.7% (active)	-88.8% (active)	-93% (active)	-93.7% (active)	-100% (active)	-100% (active)	-79.8% (active)	-24.2% (active)	-2.71% (active)	-34.9% (active)	-48.5% (active)	-75.2% (active)	-98.4% (active)	-65% (active)	-95.7% (active)	-76.2% (active)	-82.8% (active)	-59.3% (active)	-53.4% (active)
CCOC(=O)C1=C(N)N(c2ccccc2)C2=C(C(=O)CC(C)(C)C2)C1c1ccc(N2CCOCC2)cc1 (stereo not given)	97.4%	95.4%	95.7%	90.3%	108%	96.7%	82.1%	110%	105%	99.2%	83.8%	96.2%	97.1%	101%	101%	102%	108%	113%	95.1%	100%
CC(=O)OCC1OC(OC2C(COC(C)=O)OC(n3cc(COc4ccc5ccc(=O)oc5c4)nn3)C(OC(C)=O)C2OC(C)=O)C(OC(C)=O)C(OC(C)=O)C1OC(C)=O (stereo not given)	113%	107%	98.3%	74.7%	108%	102%	88.1%	116%	100%	97%	98.1%	97.3%	106%	112%	115%	109%	111%	113%	89.2%	99.9%
COc1c(F)ccc(C(=O)Nc2ccc3nc(NC(=O)C4CCCN(S(=O)(=O)c5cccc(C(F)(F)F)c5)C4)sc3c2)c1F (stereo not given)	83.8%	94.5%	78.8%	74.8%	102%	83.6%	83.1%	101%	88.7%	44.9%	38.4%	54.4%	94.5%	101%	74.3%	102%	77.5%	88.1%	61.1%	84.3%
C=C1CCC2C3(C)COC(c4ccccc4)OC3CCC2(C)C1CC(NCc1ccccc1)C1=CCOC1=O (stereo not given)	101%	73.8%	79.4%	56.7%	76%	86.4%	58.1%	76.6%	101%	61.1%	68.6%	34.1%	82.9%	87.5%	82.8%	79.9%	90.6%	83%	78%	77.7%
O=C(NN1C(=O)/C(=C/C=C/c2ccc([N+](=O)[O-])o2)SC1=S)c1ccc(Cl)cc1	-90.8% (active)	-97.4% (active)	-98.6% (active)	-100% (active)	-99% (active)	-100% (active)	-100% (active)	-93.7% (active)	-14.7% (active)	2.15% (active)	4.16% (active)	-23.8% (active)	-78.2% (active)	-97.7% (active)	-98.9% (active)	-99.6% (active)	-92.9% (active)	-98% (active)	-18.4% (active)	-42.6% (active)
O=C(c1ccccc1)c1ccc2nc(-c3cccc(Cl)c3)[nH]c2c1	106%	105%	99.5%	95.4%	95.9%	100%	106%	114%	113%	103%	117%	114%	103%	107%	114%	99.9%	113%	116%	108%	104%
CN(C)CCCNC(=O)c1cc(NC(=O)c2cc(NC(=O)c3ccc(/C=C/c4ccccc4)cc3)cn2C)cn1C	60.6%	66.9%	49.3%	66.6%	83.7%	40.3%	34.7%	103%	22.9%	-5.97% (active)	-30.3% (active)	-0.0203% (active)	35.7%	105%	58.4%	88.7%	78.3%	51.6%	94.6%	91.6%
C#CCOc1cc(N(CC)CC)ccc1C(C(=O)NC(C)(C)C)N(C(=O)C1CCc2cc(F)ccc2O1)c1ccccc1Br (stereo not given)	3.66% (active)	60.4%	56.3%	43.4%	86.3%	42.1%	44.7%	80.9%	57.5%	14.4%	47.6%	37.9%	63.2%	69%	60.4%	72.1%	90.9%	81.6%	84.7%	63.3%
CN(C)CCOc1ccc(C(=O)C2[C@H](c3ccc(Cl)cc3)[C@@H](c3ccccc3)NC23C(=O)Nc2ccccc23)cc1 (stereo not given in full)	112%	77.2%	69.1%	59%	117%	88.3%	58%	112%	86.3%	-32.8% (active)	-18% (active)	49.7%	88.1%	85.8%	70.6%	121%	80.2%	73.2%	77.4%	86.4%
COc1ccc(/C=C2\C(=N)N=C(SCc3nc4ccccc4[nH]3)NC2=O)cc1	114%	109%	103%	77.8%	149%	109%	92.8%	119%	94.9%	104%	103%	95.8%	107%	119%	102%	116%	114%	110%	99.5%	104%
